SMILES strings stand for the structures. Out of some 2,100 compounds screened, about 480 (23%) were called active. About 5% were inconclusive and are not listed.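 How the source made its calls: active means fitted curve reaches 40% activation at or below the top valid concentration, in every replicate test; inconclusive means replicate tests disagree on the call; inactive means the rest, including activity in the opposite direction.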 The list is a sample of the results. Measured potencies and affinities stand elsewhere.

This experiment can be described thus: activators raising PGC1a acetylation in cells, dose response, cell-based, cherry-picked samples, set 6 (AID 720513).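 Further: cells made to overexpress flag tagged PGC1a plus GCN5 acetyltransferase by viral infection.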 The following applies: U2OS PGC1a acetylation AlphaLISA, overnight, 0 = neutral, -100 = inhibitor control; series mostly up to 19.5 µM. (In general: In Alpha technology, singlet oxygen from a donor bead excites a nearby acceptor bead.)
For the compound `Cc1ccc(C(=O)OCN2C(=O)c3ccccc3C2=O)o1`, the outcome was inactive.
Under `CCCCC1C(=O)N(c2ccccc2)N(c2ccc(O)cc2)C1=O` (stereo unspecified) stands “inactive”; under `O=C(Nc1nc2cc3c(cc2s1)OCCO3)c1ccncc1`, “inactive”; under `C[C@@H]1CN([C@@H](C)CO)C(=O)c2cc(NS(=O)(=O)c3ccc(F)cc3)ccc2O[C@@H]1CN(C)S(=O)(=O)c1ccc(Cl)cc1`, “inactive”.
To `CC(C)NC(=O)Nc1ccc2c(c1)C(=O)N([C@@H](C)CO)C[C@@H](C)[C@H](CN(C)Cc1ccc(C(=O)O)cc1)OCCCC[C@H](C)O2` belongs “inactive”; to `CCCC(=O)C1=C(O)C(C(=O)OC)C(C)(C)CC1=Nc1ccc(OC)cc1` (stereo unspecified), “inactive”; to `NC(=O)c1sc2nc3c(c(-c4cccs4)c2c1N)CCCCC3`, “inactive”.
For `COc1ccc(S(=O)(=O)N[C@H]2CC[C@@H](CCNC(=O)c3ccccc3F)O[C@@H]2CO)cc1`, the call was inactive.
Regarding `O=C(Cc1ccccc1)N1CC[C@@H]2[C@H]1c1cc(C#Cc3ccccc3)ccc1N[C@@H]2CO`, the outcome was inactive.
To `CCCOC(=O)c1ccc(-n2nnnc2SCC(=O)N2CCCCC2)cc1` belongs “inactive”; to `C[C@@H]1CN([C@@H](C)CO)C(=O)c2cccc(NC(=O)Nc3ccccc3)c2O[C@H]1CN(C)S(=O)(=O)c1cccs1`, “inactive”.
Under `CN(CC(=O)Nc1ccccc1Br)C(=O)c1cccc(S(=O)(=O)NCc2ccccc2)c1` stands “inactive”.
Consider `COc1ccccc1NC(=O)Cn1c(C)cc(=O)c2cccc(OC)c21`, for which the compound was called inactive.
To `COc1ccc(Cl)cc1NC(=O)NCC1CCN(C(=O)OC(C)(C)C)CC1` belongs “inactive”; to `O=C(Nc1ccc(C(F)(F)F)cc1)N1C[C@@H]2N[C@H](C1)C2c1ccc(/C=C/c2ccccc2)cc1` (stereo partly specified), “inactive”; to `O=C(Nc1ccc(C(F)(F)F)cc1)N1C[C@@H]2N[C@H](C1)C2c1ccc(-c2ccccc2)cc1` (stereo partly specified), “inactive”.
To `CO[C@@H]1CN(C)C(=O)c2ccc(NS(=O)(=O)CC(F)(F)F)cc2OC[C@@H](C)N(C(=O)NC(C)C)C[C@H]1C` belongs “inactive”; to `O=C(CNC(=O)C1CCCCC1)OCC(=O)c1ccc(Cl)s1`, “inactive”; to `CCOCCc1nn2c(=O)cc(CSCC(=O)Nc3cccc(C)c3C)nc2s1`, “inactive”.
Under `CC(C)(C)NC(=O)c1ccc(Sc2ccccc2)c([N+](=O)[O-])c1` stands “inactive”; under `Cc1cc(=O)[nH]c(SCC(=O)c2ccc(F)c(C)c2)n1`, “inactive”.
For `Cc1cccc(Oc2ccccc2NC(=O)C2=COCCO2)c1`, the outcome was inactive.
Under `CNc1ccc2ncc(-c3ccc(OC)c(OC)c3)n2n1` stands “inactive”; under `CCOc1ccc(-c2[nH]ncc2-c2ccc(OC)c(OC)c2)c(O)c1`, “inactive”.
To `COc1cc(CN2CCC(C(=O)NCCC(C)C)CC2)ccc1OCc1ccccc1` belongs “inactive”.
To `CC(C)(C)OC(=O)NC(Cc1ccccc1)C(=O)NCCCC(=O)O` (stereo unspecified) belongs “inactive”; to `C[C@@H]1CN([C@H](C)CO)C(=O)CCCn2nncc2CO[C@H]1CN(C)C(=O)Nc1cccc(F)c1`, “inactive”.
As to `C[C@@H]1CN([C@H](C)CO)C(=O)CCCn2cc(nn2)CO[C@H]1CN(C)C(=O)Nc1ccc(C(F)(F)F)cc1`, the compound was called inactive.
To `CC(C)NC(=O)N(C)C[C@H]1OCCCC[C@@H](C)Oc2ccc(NC(=O)Nc3ccc(C(F)(F)F)cc3)cc2C(=O)N([C@H](C)CO)C[C@@H]1C` belongs “inactive”; to `C[C@@H]1CN([C@@H](C)CO)C(=O)c2cc(C3=CCCC3)cnc2O[C@@H]1CN(C)C(=O)Nc1cccc(F)c1`, “inactive”.
Under `COC(=O)Cn1ccc(-c2ccc(Cl)cc2)c(C#N)c1=O` stands “inactive”; under `NC(=O)COC(=O)CC(NC(N)=O)c1ccc(Cl)cc1` (stereo unspecified), “inactive”; under `C[C@@H]1CN([C@H](C)CO)C(=O)CCCn2nncc2CO[C@@H]1CN(C)S(=O)(=O)c1cn(C)cn1`, “inactive”.
In the case of `Cc1ccccc1C(=O)Nc1ccc(C(=O)O)cc1NC(=O)c1ccccc1C`, the result was inactive.
Under `Cc1ccc(NC2=C([N+](=O)[O-])CS(=O)(=O)C2)cc1` stands “inactive”; under `O=C(COC(=O)C1CC2CCCC(C1)C2=O)Nc1ccc(F)c(Cl)c1` (stereo unspecified), “inactive”.
To `COc1ccccc1/C=C(/C(=O)OCC(=O)NCc1ccccc1)c1ccccc1` belongs “inactive”; to `S=c1sc2c(Cl)ncnc2n1-c1ccccc1`, “inactive”; to `CCCN(C)C[C@@H]1Oc2cc(C#C[C@H](C)O)ccc2S(=O)(=O)N([C@H](C)CO)C[C@@H]1C`, “inactive”.
As to `Cc1ccc(C)c(C(=O)Cn2ncc(Cl)c(Cl)c2=O)c1`, the compound was classed as inactive.
Under `COc1ccc(C#Cc2ccc([C@@H]3[C@H](CO)N4CCCCN(C(=O)Nc5ccccc5)C[C@@H]34)cc2)cc1` stands “inactive”; under `C[C@H]1CN([C@@H](C)CO)S(=O)(=O)c2ccc(C#CCN(C)C)cc2O[C@H]1CN(C)Cc1ccc2c(c1)OCO2`, “inactive”; under `CCCC#Cc1ccc2c(c1)O[C@@H](CN(C)Cc1ccc3c(c1)OCO3)[C@@H](C)CN([C@H](C)CO)S2(=O)=O`, “inactive”.
To `C[C@@H]1CN([C@H](C)CO)S(=O)(=O)c2ccc(-c3cncnc3)cc2O[C@H]1CN(C)Cc1cccnc1` belongs “inactive”; to `COc1ccccc1-c1ccc2c(c1)O[C@@H](CN(C)Cc1ccc3c(c1)OCO3)[C@@H](C)CN([C@H](C)CO)S2(=O)=O`, “inactive”; to `CC(C)CC#Cc1ccc2c(c1)O[C@@H](CN(C)Cc1ccc3c(c1)OCO3)[C@H](C)CN([C@H](C)CO)S2(=O)=O`, “inactive”.
To `C[C@H](CO)N1C[C@H](C)[C@@H](CN(C)Cc2ccc3c(c2)OCO3)Oc2cc(-c3cccc(C(=O)N(C)C)c3)ccc2S1(=O)=O` belongs “inactive”; to `COc1cccc(-c2ccc3c(c2)O[C@H](CN(C)Cc2ccncc2)[C@@H](C)CN([C@@H](C)CO)S3(=O)=O)c1`, “inactive”; to `C[C@H]1CN([C@@H](C)CO)S(=O)(=O)c2ccc(-c3ccccc3)cc2O[C@@H]1CN(C)Cc1cccc(F)c1`, “inactive”.
Take `Cc1cccc(CC2CC(=O)N(C3CCCCC3)C2=O)c1` (stereo unspecified): the outcome was inactive.
Under `CCCCn1c(=O)[nH]c(=O)c2c1nc(-c1ccc(OCCC)c(OCC)c1)n2C` stands “inactive”; under `Oc1ccc(-c2nc(-c3ccc(O)c(O)c3)cs2)cc1`, “inactive”; under `Cc1cccc(COc2ccc(/C=C3/C(=O)N(C)C(=S)N3C)cc2)c1`, “inactive”.
`COc1ccc(CCN(C)C(=O)CN2C(=O)NC3(CCCc4ccccc43)C2=O)cc1OC` (stereo unspecified): the result was inactive.
To `O=C(Nc1cccc2c1CCCC2)c1ccccc1Br` belongs “inactive”; to `C/C(=C\C(=O)N1CCc2ccccc21)C(=O)O`, “inactive”.
Under `CC(C)(C)NCCC(O)c1cc(C(F)(F)F)nc2c(C(F)(F)F)cccc12` (stereo unspecified) stands “inactive”; under `CCN(CC)CC#CCOC(c1ccccc1)c1ccccc1`, “inactive”.
As to `O=[N+]([O-])c1ccc(Oc2ccc(F)cc2)c2ccncc12`, the compound was classed as inactive.
Under `O=C(Nc1cc(C(F)(F)F)ccc1N1CCOCC1)c1ccccc1` stands “inactive”; under `COc1ccc(Br)cc1S(=O)(=O)NCc1ccccc1`, “inactive”; under `O=C(O)CCCC(=O)Nc1ccc(Br)cc1C(=O)O`, “inactive”.
`CC(C)[C@H]1COCCS(=O)(=O)N1Cc1ccccc1F`: the compound was called inactive.
Under `C[C@H](CO)N1C[C@H](C)[C@H](CN(C)S(=O)(=O)c2ccccc2C#N)OCc2cnnn2CCCC1=O` stands “inactive”; under `CC1CC1C(=O)N(C)CC(=O)Nc1cccc(F)c1` (stereo unspecified), “inactive”; under `CCCN(C)C[C@@H]1Oc2cc(C#CC3CCCC3)ccc2S(=O)(=O)N([C@H](C)CO)C[C@@H]1C`, “inactive”.
Turning to `CCOCCCNC(=O)c1ccccc1SC`, the result was inactive.
Under `Fc1cccc(CN2C[C@@H]3N[C@H](C2)[C@@H]3c2ccc(-c3cccc(F)c3)cc2)c1` stands “inactive”; under `Fc1cccc(-c2ccc([C@@H]3[C@@H]4CN(Cc5nccs5)C[C@H]3N4)cc2)c1`, “inactive”.
As for `c1csc(CNc2ncnc3ccc(-c4ccoc4)cc23)c1`, the outcome was inactive.
On to `CCS(=O)(=O)c1ccc2oc(Nc3ccccc3Br)nc2c1`, for which the compound was classed as inactive.
To `CCN1C(=O)CCCc2ccccc21` belongs “inactive”; to `O=C(NCC[C@@H]1CC[C@H](NS(=O)(=O)Cc2ccccc2)[C@H](CO)O1)C1CCC1`, “inactive”; to `CC(=O)c1ccc(Nc2cc(C)nc3ccc(C)cc23)cc1`, “inactive”.
For `Nc1nc(Nc2ccccc2)nc2ccccc12`, the outcome was inactive.
Take `CN(C)CC(=O)N1CCCCN2[C@@H](CO)[C@H](c3ccc(/C=C/c4ccccc4)cc3)[C@@H]2C1`: the outcome was inactive.
To `Cc1ccc(NC(=O)COC(=O)COc2ccc(Cl)cc2)c([N+](=O)[O-])c1` belongs “inactive”; to `COC(=O)c1ccc(C(=O)OC)c(NC(=O)COC(=O)CCOc2ccc(C)cc2)c1`, “inactive”.
In the case of `Cc1cc(C)cc(OC(=O)CS(=O)c2ccc(C(F)(F)F)cc2[N+](=O)[O-])c1` (stereo unspecified), the outcome was inactive.
To `C[C@@H]1CCCCO[C@@H](CN(C)S(C)(=O)=O)[C@H](C)CN([C@@H](C)CO)C(=O)c2cc(NC(=O)c3ccccc3)ccc2O1` belongs “inactive”; to `COc1nc(OCCNS(=O)(=O)c2ccc(C)cc2)nc(N(C)C)n1`, “inactive”.
Under `O=C(Nc1nc(-c2ccc3ccccc3c2)cs1)c1ccc(N2C(=O)CCC2=O)cc1` stands “inactive”.
Under `Cc1ccc(CC(=O)Nc2nccs2)cc1` stands “inactive”; under `C[C@H]1CN([C@@H](C)CO)C(=O)c2cc(NC(=O)Nc3cccc4ccccc34)ccc2O[C@H]1CN(C)S(=O)(=O)c1ccc(Cl)cc1`, “inactive”.
On to `N#C[C@H]1[C@H](c2ccc(C#CC3CCCC3)cc2)[C@H](CO)N1C(=O)Cc1ccccn1`, for which the outcome was inactive.
On to `N#C[C@@H]1[C@@H](c2ccc(-c3ccccc3)cc2)[C@@H](CO)N1C(=O)Cc1ccncc1`, for which the compound was called inactive.
Consider `C[C@H](CO)N1C[C@H](C)[C@H](CN(C)C(=O)NC2CCCCC2)Oc2cc(C#Cc3cccc(F)c3)ccc2S1(=O)=O`, for which the compound was called inactive.
Under `CS(=O)(=O)c1sc2nc(-c3cccs3)cc(-c3ccccc3)c2c1N` stands “inactive”.
Under `COc1ccc(NC(=O)c2ccc3c(c2)OCO3)cc1Cl` stands “inactive”; under `COc1ccc(C(=O)Nc2cccc(S(C)(=O)=O)c2)cc1OC`, “inactive”; under `C[C@@H]1CN([C@@H](C)CO)C(=O)c2cc(C#CCN(C)C)cnc2O[C@H]1CN(C)Cc1ccc(F)cc1`, “inactive”.

The values are drawn from PubChem BioAssay AID720513 (Broad Institute, 2013).
